# DENV2 CPE = inhibitors of DENV2 cytopathic effect, primary screen, cell-based, plate reader, single concentration. actives 1.7% (n = 350,000). CPE inhibition, % at 9.99 µM. DENV2-infected cells, cytopathic effect rescue; in the data active = CPE inhibition above about 20%, passing the limit was not always enough; inconclusive = no clear call, values can overlap the other calls; tested in BHK-21 cells;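 note: 0% = median of neutral control wells and 100% = median of positive control wells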
# Ecoli rRNA inh = reduced GFP signal of wild-type E. coli, primary screen, bacterial rRNA inhibitor project, GFP/RFP fluorescence, OD600, single point; GFP signal change (wild-type ribosome), % (no concentration beside the values); actives 1.6% (n = 350,000); E. coli WT GFP vs humanized-ribosome RFP mutants, 24 h; stronger effect = lower value; DMSO median 0, no signal -100;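 active = significant combined selectivity score with lowered wild-type GFP, culture density cut under 30%, mutant RFP and density less affected; inactive = any of these conditions unmet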
# CaV13 FRET inh = Primary screen for inhibitors of IQ motif and Ca2+-dependent inactivation inhibitor domain binding in CACNA1D, Förster resonance energy transfer in living cells, … | actives 0.098% (n = 340,000) | inhibition, % at 12.3 µM | HEK cells, CFP/YFP FRET ICDI-IQ, plate reader, 10 min; percent FRET-ratio fall versus neutral wells;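 active = mean replicate inhibition of at least 30% and at least 1% of replicates passing that level; inconclusive = only one of the two criteria is met; inactive = neither criterion is met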;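 note: 0% = median of the neutral control wells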
# PGC1a acetyl inh = inhibitors of PGC1a acetylation signal, primary screen, cell-based, U2OS, AlphaScreen, inhibitor mode; AlphaScreen anti-acetyl-lysine; with virally co-expressed GCN5 acetyltransferase; inhibition, % at 15.6 µM; actives 0.17% (n = 350,000); AID 651687, 2012;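 active = every replicate shows inhibition of at least 40%; inconclusive = mean inhibition at least 40% but some replicate below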;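 note: 0% = neutral control wells and 100% = positive control wells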
# ERAP1 HTS inh = human ERAP1 aminopeptidase inhibitors, primary screen, biochemical, single point, plate reader; Endoplasmic reticulum aminopeptidase 1 (Homo sapiens), Q9NZ08; recombinant ERAP1, Leu-AMC fluorescence, 60 min; inhibition, % at 10.7 µM; actives 0.15% (n = 340,000);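 active = mean replicate inhibition of at least 30%, or all replicates individually reaching that 30% level; inactive = mean below 30% and not every replicate reaching it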;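 note: 0% = neutral control wells and 100% = L-leucinethiol positive control wells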
# Target sequence (Q9NZ08 whole entry, looked up): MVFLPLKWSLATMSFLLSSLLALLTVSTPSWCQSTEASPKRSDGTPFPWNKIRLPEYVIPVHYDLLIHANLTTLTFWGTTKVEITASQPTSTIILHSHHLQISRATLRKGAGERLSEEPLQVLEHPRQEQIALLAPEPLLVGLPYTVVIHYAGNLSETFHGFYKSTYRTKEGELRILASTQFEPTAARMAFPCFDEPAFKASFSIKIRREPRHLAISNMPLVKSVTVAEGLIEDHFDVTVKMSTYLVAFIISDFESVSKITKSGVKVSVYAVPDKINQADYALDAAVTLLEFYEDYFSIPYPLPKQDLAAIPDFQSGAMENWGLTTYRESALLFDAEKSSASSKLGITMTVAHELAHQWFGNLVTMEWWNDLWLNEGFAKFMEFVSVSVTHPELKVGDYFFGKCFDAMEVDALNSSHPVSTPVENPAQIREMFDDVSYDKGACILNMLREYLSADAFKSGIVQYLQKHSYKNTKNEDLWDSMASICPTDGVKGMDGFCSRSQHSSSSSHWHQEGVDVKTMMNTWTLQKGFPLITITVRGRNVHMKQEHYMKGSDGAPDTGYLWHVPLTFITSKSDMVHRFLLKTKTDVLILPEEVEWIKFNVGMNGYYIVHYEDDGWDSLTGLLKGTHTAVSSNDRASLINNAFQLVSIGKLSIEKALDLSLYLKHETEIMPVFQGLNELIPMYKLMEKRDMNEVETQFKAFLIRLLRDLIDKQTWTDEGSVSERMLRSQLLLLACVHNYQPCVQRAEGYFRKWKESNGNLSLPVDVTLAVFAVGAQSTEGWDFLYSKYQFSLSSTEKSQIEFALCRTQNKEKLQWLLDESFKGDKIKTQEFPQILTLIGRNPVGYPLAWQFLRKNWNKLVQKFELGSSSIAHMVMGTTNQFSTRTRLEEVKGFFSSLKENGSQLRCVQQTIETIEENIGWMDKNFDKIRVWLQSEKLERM
# INS-1E GSIS act = GLuc luminescence reporter in INS-1E cells, primary screen for activators of glucose-dependent secretion of insulin | INS-1E GLuc reporter insulin secretion, 2-3 h | activation, % at 16.6 µM | actives 0.61% (n = 370,000);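 active = lowest replicate activation of at least 40%, so every replicate reaches that level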;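 note: 0% = median of neutral control wells and 100% = median of IBMX positive control wells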
# An asterisk follows results filed as active; ? = inconclusive; . = no result shown. An excerpt weighted towards active compounds, which were near 3.2% of everything screened.
SMILES,DENV2 CPE,Ecoli rRNA inh,CaV13 FRET inh,PGC1a acetyl inh,ERAP1 HTS inh,INS-1E GSIS act
COC(=O)c1cc(OC)c(OC)cc1NC(=O)C(C)Sc1ccc(C)cc1 (stereo not given),-0.5,-26.1*,-9.3,-8.9,-3.2,-11.1
CCC(=O)N(C)C[C@@H]1Oc2cc(-c3ccc(OC)cc3)ccc2S(=O)(=O)N([C@H](C)CO)C[C@@H]1C,8.7,-9.5,.,-5.5,0.4,0.9
O=C1C[C@@H](c2ccc(O)cc2)Oc2cc(O)cc(O)c21,102.8*,-23.8,-9.3,-18.1,-2.2,.
O=C(C[C@@H]1CC[C@@H](NC(=O)Nc2ccc3c(c2)OCO3)[C@@H](CO)O1)NCc1ccc2c(c1)OCO2,29.1*,1.7,.,1.6,-0.6,17.1
CN1C(=O)c2cc(NC(=O)c3cccs3)ccc2OC[C@H]2O[C@@H](CC(=O)O)CC[C@@H]21,.,2.1,.,0.7,.,10.6
Cc1ccc(C)c(NC(=O)c2cc[n+](C)cc2)c1,-4.8,15.8,-4.6,.,87.2*,-3.5
Cc1ccc2c(c1)N(CCCC(=O)NCc1ccc3c(c1)OCO3)C(=O)CO2,91.7*,3.9,-5.7,-36.9,-0.4,-6.4
Cc1cccn2c(=O)c3cc(C(=O)NCCN4CCOCC4)c(=N)n(Cc4ccc(F)cc4)c3nc12,-5.4,-27.8,102.0*,.,-109.1,22.4
CC(C)(C)NC(=O)NC(=O)C[n+]1ccc(Cc2ccc([N+](=O)[O-])cc2)cc1,1.7,-14.5*,-18.9,.,-2.8,-1.8
COc1cccc(Cn2c(NCc3cccnc3)nc3c2c(=O)n(C)c(=O)n3C)c1,.,.,-1.5,71.3*,.,.
C[C@@H]1CN([C@@H](C)CO)C(=O)c2cc(NC(=O)Nc3ccc(F)cc3)ccc2O[C@@H](C)CCCCO[C@H]1CN(C)C(=O)c1ccccc1,-7.5,-0.4,.,2.2,-4.6,-0.6
O=C(C[C@H]1C/C=C\CC[C@H](Cc2ccc(F)cc2)C(=O)O[C@@H](c2ccccc2)CNC1=O)N[C@H](CO)Cc1ccccc1,85.5*,6.4,-4.1,.,.,37.6
S=C(c1ccc(-c2ccc(Cl)cc2)o1)N1CCCCC1,.,.,.,-3.2,.,-20.6
Cc1ccc(S(=O)(=O)N2[C@@H](c3ccc(F)cc3)C(C(=O)O)=CC[C@H]2c2cccc(C)c2)cc1,3.2,-25.4*,-5.4,23.6,.,-4.8
C[C@H]1CN([C@@H](C)CO)C(=O)c2cc(NC(=O)Nc3ccc4c(c3)OCO4)ccc2O[C@H]1CN(C)C(=O)Nc1ccc(F)cc1,?,-2.5,.,1.0,.,8.8
CC(C)(C)C1c2[nH]c3ccccc3c2CCN1CCCn1cccn1 (stereo not given),.,.,-5.5,-4.7,.,-4.3
COc1ccc(S(=O)(=O)Nc2ccc3c(c2)CC(=O)N([C@H](C)CO)C[C@H](C)[C@@H](CN(C)C(=O)Nc2ccc4c(c2)OCO4)O3)cc1,26.1*,2.9,.,5.2,4.1,-1.0
Cc1ccc(C(=O)N2CCN(c3ncccn3)CC2)cc1,10.1,-2.5,-3.3,79.9*,-1.6,13.3
CCC(=O)N(C)C[C@H]1Oc2ncc(C#CC(C)(C)O)cc2C(=O)N([C@H](C)CO)C[C@@H]1C,14.4,0.7,.,7.5,1.5,12.3
O=C(C[C@H]1CC[C@H](NC(=O)Cc2cccnc2)[C@H](CO)O1)Nc1ccccc1,3.7,-0.1,.,1.3,0.0,15.5
CCOc1ccc(Nc2ncnc3ccc([N+](=O)[O-])cc23)cc1,-5.0,-0.6,-4.2,49.6*,-1.0,-1.4
CC(=O)Nc1nc2cc3c(cc2s1)OCCO3,1.2,-6.4,8.8,.,4.2,-0.7
C[C@@H]1CCCCO[C@H](CN(C)Cc2ccc3c(c2)OCO3)[C@@H](C)CN([C@H](C)CO)C(=O)c2cc(NS(C)(=O)=O)ccc2O1,-4.3,2.0,.,5.6,0.2,11.5
Cc1cccc(CN2C(=O)/C(=C\c3ccc(C(=O)NCCCN4CCN(C)CC4)cc3)Oc3ccccc32)c1,-7.8,5.3,-15.8,.,4.2,32.0
Cc1cc(C(=O)CSc2nc3ccccc3[nH]2)c(C)n1Cc1ccco1,0.0,-33.5*,-16.6,3.2,-0.6,-39.1
SMILES,DENV2 CPE,Ecoli rRNA inh,CaV13 FRET inh,PGC1a acetyl inh,ERAP1 HTS inh,INS-1E GSIS act
Cc1cc(N2CCN(C(c3ccnc4ccccc34)c3nnnn3-c3c(C)cccc3C)CC2)c2ccccc2n1 (stereo not given),7.7,-25.6*,-0.5,.,-1.5,-38.0
CCOc1ccc(OCC(=O)N(C)c2c(N)n(Cc3ccccc3)c(=O)[nH]c2=O)cc1,24.7*,2.4,-8.7,.,6.6,16.7
COc1cccc(-c2ccc(SCC(=O)c3ccccc3)nn2)c1,6.9,-26.9*,-3.1,-5.4,5.1,21.1
COc1ccc(CN(C)C[C@@H]2OCCCC[C@@H](C)Oc3ccc(NS(=O)(=O)c4ccc(Cl)cc4)cc3C(=O)N([C@@H](C)CO)C[C@@H]2C)cc1,11.2,3.9,.,-8.9,-3.4,-21.5
CCNc1nc(NCC)nc(N(C)/N=C/c2ccco2)n1,0.2,11.7,-4.7,13.6,-5.3,62.2*
Cc1nn(C)cc1NC(=O)C[C@@H]1CC[C@H]2[C@H](COc3ccc(NC(=O)C(C)C)cc3C(=O)N2C)O1,-0.5,0.8,.,7.6,.,3.7
COc1ccc2c3c([nH]c2c1)[C@H](CO)N(C(=O)Nc1ccc(F)cc1)CC31CN(CC2CC2)C1,29.2*,1.0,.,-14.4,.,-18.0
O=C(C1CCCC1)N1CC(=O)N2[C@H](CO)[C@@H](c3ccc(-c4cccnc4)cc3)[C@H]2C1,-6.8,3.7,.,.,-4.9,4.3
COc1ccccc1-c1ccccc1[C@H]1[C@@H](CO)N(C(=O)C2CC2)[C@H]1C#N,-10.3,1.3,.,14.0,-0.4,15.7
CO[C@H]1CN(C)C(=O)c2cc(NC(=O)C3CC3)ccc2OC[C@H](C)N(CCC(F)(F)F)C[C@@H]1C,9.6,-3.5,.,5.1,-0.1,-6.8
COCCN(C(=O)C1CCN(C(=O)c2ccccc2C)CC1)c1c(N)n(CC(C)C)c(=O)[nH]c1=O,-11.8,21.5,-13.4,0.6,90.7*,9.7
CNC[C@@H]1Oc2ccc(NS(=O)(=O)c3cccs3)cc2CC(=O)N([C@H](C)CO)C[C@H]1C,-9.0,5.6,.,5.6,-1.2,5.8
O=C(CSc1nnc(-c2ccccc2)n1-c1ccc(Cl)cc1)N/N=C/c1ccccc1C(=O)O,1.1,5.0,-5.6,44.9*,2.5,-3.2
O=C(C[C@@H]1CC[C@H]2[C@@H](COC[C@H](O)CN2C(=O)Cc2ccccc2)O1)NC1CCC1,13.0,-0.1,.,0.6,-14.0,3.5
Cc1ccc(S(=O)(=O)N[C@H]2CC[C@@H](CCn3cc(-c4cccnc4)nn3)O[C@H]2CO)cc1,3.3,-0.5,.,1.8,0.3,-14.6

# Screens deposited in PubChem by Broad Institute.
